Laboratory results published in PubChem BioAssay (EPA / NIEHS).
Calls of active or inactive are those of the source. How the source made its calls: active means hit-call score of the fitted dose curve at least 0.9, where 1 is the maximum; inactive means score below 0.9.

Key:
[1] = APR_HepG2_CellCycleArrest_24hr: Apredica 24-hour HepG2 Assay for Cell Cycle Arrest (AID 2282905); details: imaging, actives raise or lower the signal;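 further: cell cycle arrest scored as ratio of 2N to 4N nuclear DNA content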
Outline: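 Readout: Hoechst 33342 nuclear DNA content by high-content fluorescent imaging, six images/well, 20x. Human HepG2 liver cells, 24 hr compound exposure, 0.39–200 uM, final DMSO 0.5% v/v. Gain or loss fitted relative to DMSO baseline.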

[2] = APR_HepG2_NuclearSize_24hr: Apredica 24-hour HepG2 Assay for Nuclear Size (AID 2282907); details: high-content imaging, actives raise or lower the signal
Outline: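 Read-out: nuclear diameter from Hoechst 33342 (2 ug/mL) imaging of fixed HepG2 cells, 20x, six fields/well. Compounds ran at 0.39–200 uM for 24 hr, 0.5% DMSO final. Gain or loss was fitted bidirectionally relative to the DMSO baseline.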

[3] = APR_HepG2_CellLoss_24hr: Apredica 24-hour HepG2 Assay for Cell Loss (AID 2282908); details: high-content imaging
Outline: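 Read-out: Hoechst 33342-stained nuclei counted by automated fluorescence imaging after formaldehyde fixation and Triton permeabilization. Ten concentrations, 0.39 to 200 uM, duplicate wells, 0.5% DMSO final. Gain or loss of signal fitted relative to DMSO baseline.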

[4] = APR_HepG2_MitoticArrest_24hr: Apredica 24-hour HepG2 Assay for Mitotic Arrest (AID 2282910); details: high-content imaging, actives raise or lower the signal
Outline: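 Treatment lasted 24 hr in the human HepG2 line at 0.39–200 uM, solvent held at 0.5% DMSO. Fixed cells were stained with Hoechst 33342 and anti-phospho-histone H3, imaged at 20x, and analysed by gain- or loss-of-signal fitting against DMSO.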

[5] = APR_HepG2_MitoMembPot_24hr: Apredica 24-hour HepG2 Assay for Mitochondrial Membrane Potential (AID 2282911); details: imaging, actives raise or lower the signal
Outline: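 Human hepatoma HepG2 cultures received ten compound concentrations up to 200 uM for 24 hr. Membrane-potential dye signal, captured by automated fluorescence microscopy, was scored for gain or loss against DMSO controls.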

[6] = APR_HepG2_MitoMass_24hr: Apredica 24-hour HepG2 Assay for Mitochondrial Mass (AID 2282912); details: high-content imaging, actives raise or lower the signal
Outline: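 HepG2, 24 hr dosing, 10 concentrations 0.39–200 uM in duplicate, DMSO 0.5% final. MitoTracker Red CMXRos 250 nM, 30 min pre-fix; 3.7% formaldehyde fix. Imaging-based fluorescence intensity; gain/loss fit vs DMSO baseline.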

[7] = APR_HepG2_p53Act_24hr: Apredica 24-hour HepG2 Assay for p53 Activation (AID 2282913); details: high-content imaging, actives raise or lower the signal;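 further: p53 protein immunofluorescence averaged per cell in HepG2 with Hoechst nuclei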
Outline: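 Automated fluorescence imaging quantifies p53 immunostaining in HepG2 cells after a 24 hr exposure (0.39–200 uM, duplicate, 0.5% DMSO). Nuclei are located by Hoechst 33342 staining.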

[8] = APR_HepG2_CellCycleArrest_72hr: Apredica 72-hour HepG2 Assay for Cell Cycle Arrest (AID 2282914); details: high-content imaging, actives raise or lower the signal
Outline: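 Cell cycle arrest in HepG2 was scored from nuclear DNA content after 72 hr compound treatment (0.39–200 uM). Activity, either gain or loss, was fitted against the DMSO baseline.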

[9] = APR_HepG2_CellLoss_72hr: Apredica 72-hour HepG2 Assay for Cell Loss (AID 2282915); details: high-content imaging
Outline: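 HepG2 cells were exposed for 72 hr to compounds at 0.39–200 uM (ten concentrations, duplicate) in 0.5% v/v final DMSO. Nuclei were stained with Hoechst 33342 after 3.7% formaldehyde fixation, imaged at 20x, and counted; fits bidirectional versus DMSO.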

Measured: outcome

Cc1c(-c2cccnc2)c2ccccc2n1CCCCC(=O)O
inactive: all assays above

O=C(NS(=O)(=O)/C=C/c1ccccc1)c1ccc(F)cc1Cl
inactive: all assays above

Nc1cccc(N)c1
inactive: all assays above

O=C1OC(=O)C2C3C=CC(C3)C12 (stereo unspecified)
inactive: all assays above
